Test results: PubChem BioAssay (NCI)
Compounds without any hit were thinned out: in the full panel of roughly 79,000, 15% have a hit. Values without a mark were called inactive. Calls of active or inactive are those of the source. No stated cut-off is given here; in the data, active means growth inhibition above about 70%; inactive means the rest.

Experiments:
[1] = NCI Yeast Anticancer Drug Screen. Data for the rad50 strain (AID 155);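 further: 0% = growth of vehicle-only cultures of the same strain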; conditions: S. cerevisiae rad50 strain growth inhibition; at 50.0 µM; stronger effect = higher value
Outline: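 Growth of the mutant yeast was measured after compound exposure and referenced to vehicle-treated cultures.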

[2] = NCI Yeast Anticancer Drug Screen. Data for the mec2-1 strain (AID 157); conditions: S. cerevisiae mec2-1 strain, at 50.0 µM, stronger effect = higher value
Outline: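 Compounds were applied to mec2-1 yeast cells. Their growth was then compared with that of vehicle-treated cultures to give growth inhibition.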

[3] = NCI Yeast Anticancer Drug Screen. Data for the sgs1 mgt1 strain (AID 161);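 further: 0% = growth of cultures given vehicle only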; conditions: S. cerevisiae sgs1 mgt1 strain, at 50.0 µM, stronger effect = higher value
Outline: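 Compounds are added to genetically altered yeast, and growth is compared with cultures given vehicle alone to give percent inhibition.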

[4] = NCI Yeast Anticancer Drug Screen. Data for the cln2 rad14 strain (AID 165);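 further: 0% = growth equal to vehicle treated cultures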; conditions: S. cerevisiae cln2 rad14 strain, at 50.0 µM, stronger effect = higher value
Outline: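 Strain: cln2 rad14 yeast, altered in cell cycle control and DNA damage repair. Read-out: growth inhibition vs vehicle.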

[5] = NCI Yeast Anticancer Drug Screen. Data for the bub3 strain (AID 167); conditions: S. cerevisiae bub3 mutant strain, at 50.0 µM, stronger effect = higher value
Outline: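 Whole-cell yeast assay. The mutant strain was incubated with compounds, and growth inhibition was determined by comparison with vehicle-treated cells.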

[6] = NCI Yeast Anticancer Drug Screen. Data for the mlh1 rad18 strain (AID 175); conditions: S. cerevisiae mlh1 rad18 strain growth inhibition; at 50.0 µM; stronger effect = higher value
Outline: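 A repair-deficient yeast strain is exposed to test compound, and growth is scored relative to vehicle-treated controls.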

Structure (SMILES)	growth inhibition [1]	growth inhibition [2]	growth inhibition [3]	growth inhibition [4]	growth inhibition [5]	growth inhibition [6]
COc1cc(O)c2c(c1)C(=O)C1=C(C2=O)[C@@H](C)OC(C)C1 (stereo partly specified)	-4.3%	10.2%	19.9%	11.1%	12.8%	19.8%
COC1=CC(=O)c2nc3ccccc3c3ccnc1c23	87% (active)	76.1% (active)	83.2% (active)	51.2%	87.3% (active)	87.2% (active)
COc1ccc(C2CC(=O)N(CC(=O)O)C(=O)C2)cc1	13.9%	14.8%	8.3%	-17%	-9.4%	7.55%
CC(C)c1nnnn1C12CC3CC(CC(C3)C1)C2	2.75%	-13.2%	1%	-17.4%	-3.3%	11.5%
Cc1cc2n(n1)C(=O)CC(=O)C2	8.4%	1%	2.25%	-24.4%	-1.2%	-3.7%
Cc1nc(C(=O)O)c(C(=O)O)[nH]1	-4.4%	-15.1%	-10.9%	-1.7%	-7.75%	1.2%
Cc1c(-c2ccccc2)[nH]n(C2=NCCN2)c1=O	10.8%	7.45%	-31.4%	-6.35%	-15.5%	-25%
Brc1ccccn1	35.5%	11%	6.2%	-15.1%	28.3%	22.8%
COc1ccccc1-n1on1-c1ccccc1OC	4.3%	18.1%	-3.4%	-30.9%	9.75%	20.1%
Cc1ccc(N=Nc2c(C)nc(N)nc2C)cc1	7.5%	13.9%	-12.7%	-2.85%	12.1%	-6.55%
COc1ccc(N=Nc2cc(OC)c(N=Nc3c(O)c4ccccc4[nH]c3=O)cc2OC)cc1	18.1%	16.8%	25.1%	13.8%	-14.2%	17.1%
Cc1ccc2c(c1)C(=O)/C(=N/Nc1ccc(Cl)cc1)CCO2	7.65%	-16.1%	6.2%	-2%	6.8%	4.65%
Nc1nc2c(c(=O)[nH]1)C(c1ccc(Cl)cc1)C=C(c1ccccc1)N2 (stereo unspecified)	5.6%	14.8%	3.8%	-1.85%	-4.75%	-33.5%
O=C(O)C1CC2(CCC1c1ccccc1)SCCS2 (stereo unspecified)	6.7%	1.15%	12.1%	13.6%	6.5%	-9.85%
CCCCCCCCCCCO	-5.75%	-13.2%	-3.8%	-6.8%	2.15%	-18.8%
CCN(CC)CCCCCOC(=O)c1ccccc1	23.2%	28.2%	48.5%	40%	43.4%	18.6%
CCOP(=O)(OCC)/C(C#N)=C/c1ccc(N(C)C)cc1	16.3%	-9.2%	12.4%	9.8%	-13.9%	5.8%
N=C(N)c1ccc(OCCOc2cccc(N)c2)cc1	3.35%	-15.8%	11.2%	-39%	-5%	13.5%

Structure (SMILES)	growth inhibition [1]	growth inhibition [2]	growth inhibition [3]	growth inhibition [4]	growth inhibition [5]	growth inhibition [6]
CC(=O)Nc1cc2c(cc1[N+](=O)[O-])-c1ccc([N+](=O)[O-])cc1C2=O	3.9%	4.4%	5.8%	3.2%	13%	-9.8%
CCOC(=O)C[C@](C)(O)C1CCCN1 (stereo partly specified)	26.5%	11.8%	5.95%	5.3%	-3%	8.75%
CCOC(=O)c1ccc(NC(=O)Sc2ccccc2C)cc1	5.55%	12.9%	11.3%	7.5%	28%	13.6%
CC(CNC(=O)C12CC3CC(CC(C3)C1)C2)NC(=O)C12CC3CC(CC(C3)C1)C2 (stereo unspecified)	6.45%	11%	-27.4%	7.85%	-11.8%	14.3%
O=[N+]([O-])c1cc(C=NCCCCCCN=Cc2ccc(Cl)c([N+](=O)[O-])c2)ccc1Cl	6.9%	-3.85%	-9.75%	-19.3%	4.35%	-0.9%
CCCCCCC1CCCCC1	-35%	-41.7%	-29%	19.9%	-28.8%	-20%
CC([N+](=O)[O-])S(=O)(=O)c1ccccc1 (stereo unspecified)	3.55%	-20.1%	-10.4%	-7.45%	-2.95%	5.5%
CC1=NN(c2ccccc2)C(=O)/C1=C\c1ccccc1	15.6%	16.9%	24.7%	10.1%	33.5%	21.6%
Cn1c(N)c(-n2[nH]c(=O)n(-c3ccccc3)c2=O)c(=O)n(C)c1=O	-20.6%	15.3%	-3.25%	-14.8%	14.6%	18.1%
C=C1C(=O)O[C@H]2[C@@H](O)[C@H](C)CCC[C@]3(C)O[C@H]3CC[C@@]3(C)O[C@@H]3C[C@@H]12	19.4%	37.2%	70.5% (active)	41.8%	61.1%	58.2%
N#CC1OC1c1ccccn1 (stereo unspecified)	-6.25%	7.05%	-12.3%	9.05%	5.35%	-21.6%
NC(=O)C1(C(N)=O)CC1	11.4%	4.55%	-14.5%	-0.05%	-3.75%	5.1%
CCN(CC)CCNc1ncnc2c1cnn2C	7.7%	1.8%	-17.9%	-4.5%	-20.9%	-8.9%
Fc1cccc2cccnc12	0.05%	-4.45%	11.2%	5.65%	12.7%	7.4%
[N-]=[N+]=NC(c1ccccc1)S(=O)c1ccccc1 (stereo unspecified)	98.1% (active)	98.5% (active)	95.8% (active)	48%	96.3% (active)	91% (active)
Cc1cccc(NC(=S)Nc2ccc(-c3ccc(NC(=S)Nc4cccc(C)c4)cc3)cc2)c1	-0.2%	22.6%	29.9%	0.15%	16.2%	34.7%
CS(=O)(=O)OCCC(O)COS(C)(=O)=O (stereo unspecified)	-7.55%	-7.25%	9.45%	-55%	-12.5%	4.1%
Nn1c(C23CC4CC(CC(C4)C2)C3)n[nH]c1=S	4.35%	5.65%	36.1%	-6.85%	16.6%	28.1%
